Experimental data published in PubChem BioAssay AID1508621 (National Center for Advancing Translational Sciences (NCATS), 2021).
Records with an inconclusive call do not appear. Active and inactive are the calls of the source. Calls come from the whole dose curve; as a rule, active = well fitted inhibition curve with a large enough effect; inconclusive = small, poorly fitted or top-dose-only effect; inactive = no such curve, though single readings can be large or run the other way.

Assay: Confirmatory qHTS for Identification of Small Molecule Inhibitors of Huntingtin Promoter Activity; note: nearly all actives have a fitted effect of over 65% in size
Conditions: HEK293 HTT promoter firefly luciferase reporter, 24 h; series mostly up to 57.5 µM
Procedure, shortened: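 Activity normalized between vehicle control (0%) and zero RLU (-100%) from firefly luminescence (Dual-Glo). Compounds, up to 57.5 uM final, incubated 24 h at 37C on HEK293 reporter cells plated 24 h earlier.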
Potency is the fitted concentration of half-maximal effect.

Potency, inactive:
Cc1csc2nc(COC(=O)c3ccccc3NC(=O)c3ccccc3Cl)cc(=O)n12
CC[C@@H]1C(=O)N(C)c2cnc(Nc3ccc(C(=O)NC4CCC(N5CCN(CC6CC6)CC5)CC4)cc3OC)nc2N1C(C)C (some centres not stated)
COc1ccccc1C1CC(=O)NC(C)=C1C(=O)OC1CCCCCC1 (configuration not stated)
CN(C)Cc1ccc(-c2nc3cccc4c3n2CCNC4=O)cc1
Cn1cnc(=N)c2[nH]cnc21
Cc1ccc(-n2ncc3c(N(C)Cc4ccccc4)ncnc32)cc1
O=C(CCCCCCC(=O)Nc1ccccc1)NO
CC=C1NC(=O)[C@H]2CSSCCC=C[C@H](CC(=O)N[C@H](C(C)C)C(=O)N2)OC(=O)[C@H](C(C)C)NC1=O
COc1ccc(-c2nc(N3CCOCC3)c3sc(CN(C)c4ncc(C(=O)NO)cn4)cc3n2)cn1
COc1ccc(S(=O)(=O)Nc2cc(-c3cn4ccc(C)cc4n3)ccc2C)cc1OC
O=C(Cn1cc(SCc2ccccc2F)c2ccccc21)N1CCCC1
COc1ccc(-c2ccc3ncc4c(c3c2)n(-c2ccc(N3CCNCC3)c(C(F)(F)F)c2)c(=O)n4C)cn1
Cn1cc(CNCC2CCN(c3ncc(C(=O)NO)cn3)CC2)c2ccccc21

Potency, active:
Cc1cc(C)c(NS(=O)(=O)c2ccc(-c3cnc(C4CC4)o3)cc2)c(C)c1 675 nM
COc1cccc(N2CCN(C(=O)c3cccc(-n4c(C)nc5cccnc54)c3)CC2)c1 23900 nM
COc1ccc(-c2nc(CSCC(=O)N3CCN(c4cc(Cl)ccc4C)CC3)c(C)o2)cc1 9530 nM
COc1ccc(-c2noc(N3CCC(C(=O)N4CCN(c5cccc(OC)c5)CC4)CC3)n2)cc1 1350 nM
COC[C@H](NC(=O)c1cnc(C)s1)C(=O)N[C@@H](COC)C(=O)N[C@@H](Cc1ccccc1)C(=O)[C@@]1(C)CO1 301 nM
FC(F)(F)c1cccc(Nc2nc3nonc3nc2Nc2ccc(Cl)cc2)c1 379 nM
CC(C)C[C@@H](C=O)NC(=O)[C@H](CC(C)C)NC(=O)[C@H](CC(C)C)NC(=O)OCc1ccccc1 2130 nM
COC(=O)c1c(C)oc2ccc(N(C(=O)c3ccncc3)S(=O)(=O)c3ccc(OC)cc3)cc12 3790 nM
CC(C)OCc1cc(CN2CCN(c3cccc(C(F)(F)F)c3)CC2)c(O)c2ncccc12 9530 nM
